Laboratory results from PubChem BioAssay (NCI).
Compounds without any hit were thinned out: in the full panel of roughly 79,000, 15% have a hit. A number with no mark means an inactive call. The source made the active and inactive calls. Rule as the data show it: active = growth inhibition above about 70%; inactive = the rest.

assay: NCI Yeast Anticancer Drug Screen. Data for the mlh1 rad18 strain (AID 175); conditions: S. cerevisiae mlh1 rad18 strain growth inhibition, stronger effect = higher value; at 50.0 µM unless noted
Description: Growth inhibition of yeast strains with defined genetic alterations is measured as a screen for potential anti-cancer activity. Selected strains with alterations in DNA damage repair or cell cycle control were exposed to compounds and growth inhibition was measured relative to vehicle treated controls. The strain used in this assay is mlh1 rad18

| SMILES | growth inhibition |
| --- | --- |
| CC(C)CCCC(C)C1CCC2C3CC=C4CC(OC(=O)Nc5ccc(S(=O)(=O)NC6CCCCC6)cc5)CCC4(C)C3CCC12C (stereo not given) | 8.25% |
| COC(=O)N/N=C(/CCCC(=O)Nc1cccc([N+](=O)[O-])c1)C(C#N)c1ccc(CC#N)cc1 (stereo not given) | -3.3% |
| CC(C)(C)c1cc2c(O)c3cccc4c(=O)c5cccc6c5-c(c34)c2c(c1)c6=O | -11.2% |
| NNC(=O)Cc1cccnc1 | 9.55% |
| O=C(Nc1ccc([N+](=O)[O-])cc1C(=O)O)c1ccc([N+](=O)[O-])cc1 | 2% |
| CCCCOC(=O)CC(O)C(=O)OCCCC (stereo not given) | -11% |
| CC(C)N(CCO)CC(O)Cn1cnc2ncnc(N)c21 (stereo not given) | 4.45% |
| COC(=O)c1ccc(COC(=O)N2C=CCC2C(=O)O)cc1 (stereo not given) | 1.15% |
| O=C(CCl)NNC1=Nc2ccc(Cl)cc2SC1 | 11.2% |
| CCOC(=O)C(C)N1C(=O)c2ccccc2C1=O (stereo not given) | 0.55% |
| CC(C)=CCCC(C)CCOc1cccc(C)c1 (stereo not given) | 1.2% |
| CC(=O)Cc1cc(-c2cc(CC(C)=O)nc(N)n2)nc(N)n1 | 20.4% |
| O=C(NCCS)C(=O)NCCS | -10.2% |
| COc1ccc(/C=N\NC(=O)c2cnccn2)cc1 | 11.1% |
| Cc1ccc(C)c(NC(=O)c2cccc(C(=O)Nc3cc(C)ccc3C)c2)c1 | 7% |
| COc1ccc(C=NCC(OC)OC)cc1OCc1ccccc1 | 12.4% |
| CCCCOC(=O)COc1c(Cl)ccc(Cl)c1Cl | 6.7% |
| CCCCCCC(/C=N/NC(=O)CCCCCCCCC(=O)N/N=C/C(=C/c1ccccc1)CCCCCC)=C\c1ccccc1 | 15.9% |
| CN(C)C1=C(Cl)C(=O)C(=O)c2cccnc21 | 38.4% |
| NCC(=O)c1ccc2cc(Br)c3ccccc3c2c1 | 0.15% |

| SMILES | growth inhibition |
| --- | --- |
| CCOC(=O)/C(=C\c1ccccc1)c1ccccc1 | -6.8% |
| C/C=C(/I)CBr | 21.3% |
| O=C(O)c1cccc(OCCO)c1 | -29.9% |
| CC[N+](CC)(CC)CCOC(=O)c1cc(OC)c(OC)c(OC)c1 | -0.6% |
| Cc1ccc(/C=C/C(=O)C(C)CN(C)C)cc1C (stereo not given) | 9.65% |
| CCOC(=O)NC(=O)c1cn(CCSCCOC(=O)NCCCCCCNC(=O)OCCSCCn2cc(C(=O)NC(=O)OCC)c(=O)n(C)c2=O)c(=O)n(C)c1=O | -18.4% |
| CCC1(CC)SC=C(C)NC1=O | 6.75% |
| Cc1cc(C)c(F)c(C)c1F | -2.3% |
| CC(=O)O/N=C(\C(c1ccccc1)c1ccccc1)C1c2ccccc2-c2ccccc21 | 96.2% (active) |
| CN=c1ss/c(=N\C(=S)N(C)C)n1C1CCCCC1 | 21.2% |
| CC(=O)OCC(OC(C)=O)C(OC(C)=O)C(OC(C)=O)C(OC(C)=O)C(=O)NC1CCc2ccccc2C1 (stereo not given) | 21.9% |
| CCCCCCCNC(=O)C(C)Br (stereo not given) | 22.1% |
| CCOC(=O)/C(C#N)=C/c1ccccc1Cl | 6.35% |
| CCc1ccc2c(c1)CCCC2(C)C | -0.05% |
| CCCCCCCCCC(=O)Oc1cccc2c1CC(C[Se]c1ccccc1)C(=O)O2 (stereo not given) | 5.7% |
| CC(=O)c1ccc([N+](=O)[O-])[nH]1 | -5.1% |
| CC(=O)OC(C(N)=O)c1ccccc1 (stereo not given) | -2.95% |
| CNCc1cc(Br)cc(Br)c1O | -2.6% |
| Cc1ccc(C)n1-c1ccccc1 | -19.4% |
| Cc1nc(-c2ccc(N=Cc3ccc(N4CCC5(CCCCC5)CC4)cc3)cc2)cs1 | -3% |
